Measurements as given in PubChem BioAssay (NCI).
Compounds without any hit were thinned out: in the full panel of roughly 83,000, 20% have a hit.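 Single-dose data. Exposure time 48 hours. Values below 10 considered active.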 Activity calls are given as the source filed them.

Each molecule was assayed on SF-268 CNS (assay: NCI-60 one-dose screen, 48 h (100 = growth as untreated, 0 = no growth, -100 = all killed)). Conditions: 10 µM unless noted.
For COc1cc2nc(Cl)nc(Nc3cccc(C4=Nc5c(N)nc(N)nc5NC(c5ccccc5)C4)c3)c2cc1OC (stereo not drawn), the growth was 84.3% (inactive). C#C[C@]1(O)CC[C@H]2[C@@H]3CC=C4c5sc(-c6ccc7c(c6)OCO7)nc5CC[C@]4(C)[C@H]3CC[C@@]21C was tested, and the growth was 51.7% (inactive). CCO/C=N/C1=C(C#N)C(c2ccc(F)cc2)c2sc3c(C)cccc3c2O1 (stereo not drawn) was tested, and the growth was 38.3% (inactive). In the case of COc1ccc(/C=C(\C#N)C(=O)N2c3ccccc3Sc3ccc(SC)cc32)cc1F, the growth is reported as 91.8% (inactive). For NC(N)=Nc1ccc(Oc2cccc(Nc3ccc(Cl)c(C(F)(F)F)c3)c2)cc1, the growth was 32.8% (inactive). With COc1ccccc1-n1cc(C#N)c(N)c1C(=O)c1ccc(Br)cc1 the growth was 89% (inactive). With Cc1cccc(/C=C/C(=O)Nc2ncc(Cc3cccc(C)c3)s2)c1 the growth was 48.2% (inactive). For C=C(C=O)[C@@H]1CC[C@]2(C)[C@H](CC=C3[C@H]4[C@@H](C)[C@H](C)CC[C@]4(C(=O)OC)CC[C@]32C)[C@@]1(C)CCC#N, the growth was 20% (inactive). In the case of NC(N)=Nc1ccc(Oc2cccc(Nc3ccc(Br)c(C(F)(F)F)c3)c2)cc1, the growth is reported as 25.3% (inactive). Nc1nc(N)c2c(n1)NC(c1ccc(C(F)(F)F)cc1)CC(c1ccc(Nc3nc(NCCO)nc(N4CCOCC4)n3)cc1)=N2 (stereo not drawn) was tested, and the growth was 63.6% (inactive). With COc1ccccc1-n1cc(C#N)c(N)c1C(=O)c1ccc(C)cc1 the growth was 90.6% (inactive). For O=C(CCn1c[n+](CC(=O)c2ccc(F)cc2)c2ccccc21)Nc1cccc2cccnc12, the growth was 78.6% (inactive). C#CCn1cccc1CNc1ccc(OC)cc1 was tested, and the growth was -56% (active). NC(N)=Nc1ccc(Oc2cccc(Oc3ccc(Cl)c(C(F)(F)F)c3)c2)cn1 was tested, and the growth was 64.9% (inactive). In the case of CCn1c2ccccc2c2cc(-n3nncc3-c3ccccc3)ccc21, the growth is reported as 35.2% (inactive). COc1ccc(COc2ccc(/C=C3\C(=O)Nc4ccccc43)cc2OC)cc1 was tested, and the growth was 103% (inactive). In the case of O=C(CCn1cc[n+](CC(=O)c2ccc(-c3ccccc3)cc2)c1)Nc1cccc2cccnc12, the growth is reported as 72.2% (inactive). C[C@@H]1C[C@H]2C(=O)O[C@@H](C)C(NC(=O)[C@H](Cc3cc(F)cc(F)c3)NC(=O)Nc3ccc(C4CC4)cc3F)C(=O)N3CCC[C@H]3C(=O)N3CCCC[C@H]3C(=O)N[C@@H](CO)C(=O)N2C1 (stereo partly drawn) was tested, and the growth was 31.4% (inactive). In the case of CCOC(=O)c1c(Nc2ccccc2)nn2c(-c3ccccc3)ccnc12, the growth is reported as 113% (inactive). C#C[C@]1(O)CC[C@H]2[C@@H]3CC=C4c5sc(-c6cccc(O)c6)nc5CC[C@]4(C)[C@H]3CC[C@@]21C was tested, and the growth was -15.4% (active). C#C[C@]1(O)CC[C@H]2[C@@H]3CC=C4c5sc(-c6ccc(C)cc6)nc5CC[C@]4(C)[C@H]3CC[C@@]21C was tested, and the growth was 7.62% (active). With NS(=O)(=O)c1ccc(-n2cc(-c3cccc(NC(=O)c4ccc(N5CCOCC5)c(C(F)(F)F)c4)c3)nn2)cc1 the growth was 68.9% (inactive). CCO/C=N/C1=C(C#N)C(c2ccc(OC)cc2)c2sc3c(CC)cccc3c2O1 (stereo not drawn) was tested, and the growth was 61.5% (inactive). O=C(CN1CCN(c2cc(=O)[nH]c3ccc(F)cc23)CC1)Nc1ccc(Cl)cc1 was tested, and the growth was 38.3% (inactive). In the case of COc1cc2nc(Cl)nc(Nc3cccc(C4=Nc5c(N)nc(N)nc5NC(c5ccc6c(c5)OCO6)C4)c3)c2cc1OC (stereo not drawn), the growth is reported as 75.6% (inactive). In the case of CC1(C)NCCC[C@]2(C)[C@H]3C/C(=N\O)C4[C@@H]5C[C@@](C)(CO)CC[C@]5(C)CC[C@@]4(C)[C@]3(C)CC[C@@H]12 (stereo partly drawn), the growth is reported as 87.6% (inactive). C#Cc1nc(/C=C/C(=O)c2nccn2C)cs1 was tested, and the growth was -54.2% (active). In the case of COc1cc2nc(Cl)nc(Nc3cccc(C4=Nc5c(N)nc(N)nc5NC(c5ccc(Cl)cc5)C4)c3)c2cc1OC (stereo not drawn), the growth is reported as 84.2% (inactive). For CC(C)(C)c1ccc(C(=O)Nc2sc3c(c2C(N)=O)CCC(O)C3)cc1 (stereo not drawn), the growth was 63.2% (inactive). COc1ccc(-c2nc3cccc(O)c3c(=O)n2Cc2ccccc2)cc1COc1ccc(NC(C)=O)cc1 was tested, and the growth was 58.2% [3 µM] (inactive). In the case of N#Cc1cn(Cc2ccc(Cl)cc2Cl)c(C(=O)c2ccc(Br)cc2)c1N, the growth is reported as 92.7% (inactive). In the case of O=C(CCn1c[n+](CC(=O)c2ccc(-c3ccccc3)cc2)c2ccccc21)Nc1cccc2cccnc12, the growth is reported as 55% (inactive). For Cc1ccc(-c2nnc(SCc3ccc(O)c4ncccc34)o2)cc1, the growth was 21.2% (inactive). In the case of Cc1ccc(S(=O)(=O)N(CC[C@@H]2C[C@H]2c2cc3ccccc3o2)S(=O)(=O)c2ccc(C)cc2)cc1, the growth is reported as 98.1% (inactive). For COc1ccc(Cn2cc3c(c2-c2cc(OC)c(OC)c(OC)c2)CCc2c(CN4CCCC4)noc2-3)cc1, the growth was 46.5% (inactive). Cc1nn(-c2ccccc2)c2ncnc(N/N=C/c3cccc(O)c3)c12 was tested, and the growth was 55.9% (inactive). COc1ccc(C2CC(c3ccc(Nc4nc(NCCO)nc(N5CCOCC5)n4)cc3)=Nc3c(N)nc(N)nc3N2)cc1 (stereo not drawn) was tested, and the growth was 90.2% (inactive). O=C(CN1CCN(c2cc(=O)n(-c3ccccc3)c3ccccc23)CC1)Nc1ccc(F)cc1 was tested, and the growth was 69.2% (inactive).
